Bioassay records as filed in PubChem BioAssay.
An excerpt weighted towards active compounds, which were near 21% of everything screened.
ELG1 DNA repair – blocks ELG1-dependent DNA repair in HEK293T cells. HEK293T ELG1-luciferase reporter, luminescence, 16 h; DNA damage induced by 5-fluorouridine. Potency, µM (highest dose often 46.1 µM), for inactives: at the top dose activity change, negative = inhibition, actives largely listed as inhibitors. 330,000 compounds, 2.3% hits. AID 504467; also: potency is read from the fitted curve at half-maximal effect; nearly all actives have a fitted effect of over 55% in size
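Reporter activity after DNA damage by 5-fluorouridine is monitored. Compound-treated cells incubate 16 hr at 37 °C, then ONE-Glo is added for 30 min before luminescence reading.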
RORg inh – blocks mouse ROR gamma transcriptional activity; AID 2551; Drosophila S2 Gal4-RORgamma UAS-luciferase reporter, 20 h; 310,000 compounds, 5.4% hits; Potency, µM (top dose mostly 53.6 µM), without a hit: at the top dose activity change, negative = inhibition, actives largely listed as inhibitors; P51450; also: potency is read from the fitted curve at half-maximal effect; nearly all actives have a fitted effect of over 60% in size
Target sequence (P51450 whole entry, looked up, the tested form may be a part): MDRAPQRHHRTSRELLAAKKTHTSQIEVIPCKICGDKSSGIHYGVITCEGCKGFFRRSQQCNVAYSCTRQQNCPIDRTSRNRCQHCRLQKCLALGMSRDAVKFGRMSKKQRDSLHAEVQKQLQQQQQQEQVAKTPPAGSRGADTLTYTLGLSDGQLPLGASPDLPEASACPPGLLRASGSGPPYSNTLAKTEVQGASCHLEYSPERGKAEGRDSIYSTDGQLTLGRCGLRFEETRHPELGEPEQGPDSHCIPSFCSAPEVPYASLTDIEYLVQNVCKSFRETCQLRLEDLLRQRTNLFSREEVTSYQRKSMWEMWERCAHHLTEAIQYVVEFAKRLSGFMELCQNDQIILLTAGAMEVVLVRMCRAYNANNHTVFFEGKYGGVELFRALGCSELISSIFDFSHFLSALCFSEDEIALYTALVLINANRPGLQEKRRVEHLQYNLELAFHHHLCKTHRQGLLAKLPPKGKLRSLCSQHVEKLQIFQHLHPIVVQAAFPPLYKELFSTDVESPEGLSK
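Read-out: Photinus luciferase luminescence; inhibitors lower reporter signal. Insect Schneider cells with Gal4-ROR gamma fusion under metallothionein promoter, UAS reporter; 700 uM final copper sulfate induction, 20 hr, ambient temperature.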
VP16 counter – inhibits Gal4-VP16 luciferase reporter, ROR gamma counter-screen; 310,000 compounds, 3.5% hits; Drosophila S2 Gal4-VP16 UAS-luciferase, luminescence, 20 h; Potency, µM (highest dose often 53.6 µM), inactives show top-dose activity, negative = inhibition, hits mostly inhibitors;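 also: Gal4-VP16 expression switched on by copper sulfate through the metallothionein promoter; potency is read from the fitted curve at half-maximal effect; nearly all actives have a fitted effect of over 50% in size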
IL1B secr inh – inhibitors of inflammasome signaling (IL-1 beta secretion) | THP-1 LPS/ATP IL-1B secretion, AlphaLISA, 16 h; stronger effect = lower value | activity change, % at 57.5 µM | 360,000 compounds, 4.7% hits; in the data active = activity change below about -50%; inconclusive = mostly about -30% to -49%
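THP-1 cells pretreated 1 hr with compounds (up to 57.5 uM final), then stimulated with LPS (250 ng/mL final) plus ATP (1.25 mM final); secreted IL-1B measured by AlphaLISA after 16 hr, decreased signal indicating inhibition.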
DT40 TDP1 CPT – growth inhibition of DT40 Tdp1-/-;hTDP1 cells with camptothecin (screen for TDP1 inhibitors); chicken DT40 Tdp1-/-;hTDP1 cells + 20 nM CPT, ATP luminescence, 48 h; Potency, µM (series often up to 46.2 µM), inactives show at the top dose activity change, negative = growth inhibition, hits mostly inhibitors; 420,000 compounds, 12% hits; AID 686979; also: potency is read from the fitted curve at half-maximal effect; nearly all actives have a fitted effect of over 55% in size
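Chicken DT40 Tdp1-/- cells stably complemented with human TDP1 were seeded at 400 cells/well in medium containing 20 nM camptothecin, exposed to pin-transferred compounds, and grown at 37 °C for at least 48 hr. Viability was read as ATP luminescence.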
TDP1 cell noCPT – qHTS for Inhibitors of human tyrosyl-DNA phosphodiesterase 1 (TDP1): qHTS in cells in absence of CPT; DT40 Tdp1-/- hTDP1 cells, no CPT, ATP luminescence, 48 h; Potency, µM (top dose mostly 46.2 µM), for inactives: at the top dose activity change, negative = growth inhibition, usual class: inhibitors; 420,000 compounds, 15% hits; also: potency is read from the fitted curve at half-maximal effect; nearly all actives have a fitted effect of over 55% in size
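DT40 Tdp1-/-;hTDP1 cells, no CPT (DMSO vehicle only), 400 cells/well; compounds pin-transferred; ≥48 hr, 37 °C; CellTiter-Glo 30 min RT dark, luminescence read.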
* hit, by the source's call; ? = inconclusive; . = not tested or not shown; [ ] = remark or other dose. Unless noted, calls follow the shape of the dose curve; as a rule, active = well fitted curve in the direction sought with a large enough effect; inconclusive = small, poorly fitted or top-dose-only effect, or another doubt; inactive = no such curve, though single readings can be large; an effect the other way counts as inactive or inconclusive. % is scaled to controls: 0 for no effect and ±100 for the full control effect.

SMILES | ELG1 DNA repair | RORg inh | VP16 counter | IL1B secr inh | DT40 TDP1 CPT | TDP1 cell noCPT
c1ccc(-c2nc(NCC3CC3)nc3ccsc23)cc1 | . | . | . | 23 | 16µM* | ?
C[C@@H](C(=O)Nc1ccc2ccccc2c1)[C@H]1C[C@]1(C)[C@H](NC(=O)Oc1ccc(F)cc1)c1ccccc1 | . | 25% | -7% | . | . | .
CC(C)NC1(C(N)=O)CCN(Cc2ccccc2)CC1 | . | . | . | 9 | 12% | 21%
CCN(C(=O)C(C)OC(=O)CCCNC(=O)c1ccc(Cl)cc1)c1ccccc1 (stereo not drawn) | -10% | . | . | -3 | ? | 21µM*
CCc1ccc(CNC(=O)CCCN2C(=O)CCn3nc(-c4cccn4C)cc32)cc1 | . | . | . | . | ? | -18%
CN(Cc1c(C(=O)N(C)Cc2ccccc2)nc2ccccn12)CC1Cc2ccccc2O1 (stereo not drawn) | ? | 30% | 8% | 1 | 18µM* | 15µM*
CCn1c(=O)c2cc(C(=O)Nc3ccccc3OC)sc2c2ccccc21 | -9% | -25% | 3% | -19 | 15µM* | 21µM*
O=c1[nH]c(C2CCN(S(=O)(=O)c3ccc(S(=O)(=O)NC4CC4)cc3)CC2)nc2c1nnn2Cc1cccc(F)c1 | 13µM* | 41% | -2% | ? | 16µM* | ?
O=C(O)c1ccc(-c2c3nc(c(-c4ccc(C(=O)O)cc4)c4ccc([n-]4)c(-c4ccc(C(=O)O)cc4)c4nc(c(-c5ccc(C(=O)O)cc5)c5ccc2[n-]5)C=C4)C=C3)cc1.[Mn+3] | . | -17% | 4% | . | . | .
O=c1c2sc3ccccc3c2n(Cc2ccccc2F)c(=O)n1CCc1ccccc1 | . | . | . | . | -7% | -7%
O=C(C[C@H]1CC[C@H](NC(=O)C2CCOCC2)[C@@H](CO)O1)NCc1ccncc1 | . | . | . | 11 | 4% | 1%
CCOC(=O)C(=N/O)/C(C)=N/NC(=O)C(=O)Nc1ccc(Cl)cc1 | ? | -44% | 20µM* | -23 | 4.1µM* | 2.1µM*
NS(=O)(=O)c1ccc(N=Cc2c(O)c3ccccc3oc2=O)cc1 | -1% | -11% | -5% | -11 | 11% | -20%
C/C(=C\CO)CCC(C)CCCC(C)CCCC(C)C (stereo not drawn) | . | -18% | 1% | . | -3% | -10%
CC(C)CN(CCCNC(=O)Cn1ncc2c3ccccc3n(C)c2c1=O)CC(C)C | . | . | . | . | -3% | -17%
CCOc1ccccc1NC(=O)Nn1cnnc1 | 0% | 3% | 2% | 8 | -3% | 4%
CCN(CC)C(=O)Oc1ccc2c(=O)c(-c3ccc(OC)cc3)coc2c1 | ? | 21% | -8% | -60* | ? | 23µM*
CCCCN1C(=N)N([C@@H](C)CN2CCC[C@H]2CN2C(N)=NC[C@H]2CC(C)C)C[C@H]1Cc1ccccc1 | ? | . | . | -54* | 16µM* | ?
Cc1ccnc2nc(NC(=O)c3ccccc3Cl)nn12 | . | . | . | . | 0% | 2%
Fc1ccc(C2c3cccn3CCN2C(=S)Nc2cccc(F)c2)cc1 (stereo not drawn) | ? | 10µM* | -66% | -9 | -11% | ?
CCOCCc1nn2c(=O)cc(COC(=O)Cc3ccccc3)nc2s1 | . | . | . | . | 4% | -8%
O=C(OCC(=O)c1ccc[nH]1)c1ccc(S(=O)(=O)C(F)F)cc1 | . | . | . | 6 | 3% | 7%
COc1ccc2[nH]c(=O)c(CN(CCO)S(=O)(=O)c3ccc(C)cc3)cc2c1 | -3% | 24% | -2% | 0 | -16% | ?
CCOC(=O)Cc1cc(=O)n2[nH]c(-c3ccccc3)c(-c3ccccc3)c2n1 | -14% | ? | 4% | -2 | -26% | ?
